KB-3-1 cytotox – kills parental KB-3-1 adenocarcinoma cells | KB-3-1 viability, CellTiter-Glo ATP luminescence, 72 h | Potency, µM (doses to about 46.1 µM), hits mostly cytotoxic | 1.4% of 400,000 active | AID 1347075; further: nearly all actives have a fitted effect of over 60% in size
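Parental KB-3-1 viability, qHTS format: 72 h compound exposure, 37 °C; CellTiter-Glo; media-only wells and DMSO plates as controls; concentration-effect fits on corrected data.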
hERG WT inh – inhibitors of human wildtype KCNH2 potassium channel. 0.37% of 340,000 active. U2OS, BacMam KCNH2, thallium flux FluxOr; stronger effect = lower value. Q12809. AID 720551. activity change, % at 1.84 µM;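 active means maximum activity change below -70%; inconclusive means maximum activity change between -70% and -50%; inactive means maximum activity change above -50%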
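U2OS cells transduced with wild-type KCNH2 virus are loaded with FluxOr dye for 45 min, and thallium flux is measured in kinetic reads before and after stimulation buffer. Rate constants are normalized to DMSO controls.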
MCF10A rerep – inducers of DNA re-replication in MCF 10A breast cells; 2.9% of 350,000 active; MCF 10A DNA re-replication, Hoechst nuclear intensity, 48 h; Potency, µM (series often up to 46.1 µM), actives largely listed as activators; further: nearly all actives have a fitted effect of over 50% in size
KCNH2 3.1 block – KCNH2 3.1 (human) potassium channel inhibition. activity change, % (tested at about 1.8 µM). U2OS KCNH2 3.1, thallium flux FluxOr; stronger effect = lower value. 0.95% of 340,000 active;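 active means maximum activity change below -70%; inconclusive means maximum activity change from -70% to -50%; inactive means maximum activity change above -50%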;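 further: thallium influx rate constant from kinetic fluorescence after stimulation buffer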
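Channel expression came from 3.1 mutant virus (1.77 x 10^8 /mL) applied to suspended U2OS cells for 4 h. Flux was tracked with FluxOr dye plus Red40 quencher, and kinetic rate constants normalized to controls.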
SW480 rereplic – DNA re-replication induction in SW480 cells; 1.8% of 340,000 active; SW480 DNA re-replication, Hoechst DNA content imaging, 48 h; Potency, µM (highest dose often 46.1 µM), actives largely listed as activators; further: nearly all actives have a fitted effect of over 55% in size
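Quantitative HTS format with DMSO vehicle controls; 48 hr drug incubation at 37 C, then 40 min Hoechst staining and scanning imager measurement at 405 nm excitation.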
KB-V1 MDR tox – KB-V1 MDR subline cytotoxicity. 3.4% of 400,000 active. Potency, µM (highest dose often 46.1 µM), usual class: cytotoxic. KB-V1 MDR cells viability, CellTiter-Glo, 72 h. AID 1347076; further: nearly all actives have a fitted effect of over 60% in size
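Following 72 h at 37 degrees C with compound, KB-V1 cell viability was read by CellTiter-Glo luminescence, medium being phenol-red-free DMEM plus 10% FBS; concentration-response parameters came from normalized, curve-fitted qHTS data.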
Large screens that a line does not name were inactive; ! = not confirmed by another sample. Rows were chosen to be rich in hits. Some 7.6% of all compounds tested hit in one or more screens of this group. Unless noted, the call rests on the fitted dose curve; in most records, active means well fitted curve in the direction sought with a large enough effect; inconclusive means small, poorly fitted or top-dose-only effect, or another doubt; inactive means no such curve, though single readings can be large; an effect the other way counts as inactive or inconclusive.

CCCC(=O)NC(=S)Nc1cccc2c(O)cccc12	SW480 rereplic inconclusive
CCOC(=O)c1ccccc1NC(=O)c1sc2ccccc2c1Cl	none (no result: hERG WT inh, MCF10A rerep, KCNH2 3.1 block, SW480 rereplic)
CC(C)Cn1cnc2c1c(=O)[nH]c(=O)n2Cc1ccccc1	KCNH2 3.1 block -82.3
COc1ccc(OC)c(NC(=O)c2nc(-c3ccccc3)oc2C)c1	none (no result: hERG WT inh)
Cn1c(=O)c2sccc2n(Cc2ccccc2)c1=O	MCF10A rerep inconclusive, KCNH2 3.1 block -72.9, KB-V1 MDR tox inconclusive
COc1cc2cc(CCCOC(=O)CCC(=O)O)oc(=O)c2cc1OC	none
O=C(CCC1CCCCC1)NCCN1C2=NC[C@@H](Cc3ccccc3)N2C[C@H]1Cc1ccc(O)cc1	hERG WT inh -116, KCNH2 3.1 block -99
CCN(c1ccccc1)S(=O)(=O)c1ccc(C(=O)Nc2nnc(C3CC3)o2)cc1	KB-3-1 cytotox inconclusive, SW480 rereplic inconclusive, KB-V1 MDR tox 7.31µM
Oc1ccc(Cl)cc1C1=Nc2ccccc2N=C(c2ccccc2)C1	none (no result: hERG WT inh, MCF10A rerep, KCNH2 3.1 block, SW480 rereplic)
O=C(C1CC1)N(CCc1ccccc1)Cc1nc2ccccc2c(=O)[nH]1	KB-V1 MDR tox 16µM
COc1cc(C(=O)N2CCC(O)(c3ccccc3)CC2)cc(OC)c1OC	none
Cc1ccc(C(=O)Nc2nc(-c3ccccn3)cs2)cc1S(=O)(=O)N1CCOCC1	MCF10A rerep 21µM, SW480 rereplic inconclusive, KB-V1 MDR tox inconclusive
COC(=O)c1c(NC(=O)/C=C/C(=O)O)sc(C)c1-c1ccc(C)cc1	KB-3-1 cytotox inconclusive, MCF10A rerep inconclusive, SW480 rereplic inconclusive, KB-V1 MDR tox inconclusive
CN(Cc1c(C(=O)N/N=C/c2cccc(O)c2)nnn1-c1nonc1N)C1CCCCC1	KB-V1 MDR tox inconclusive
O=C(CNC(=O)c1cccc(OC(F)F)c1)OCc1cc(=O)n2cc(Br)ccc2n1	none
COc1ccc(OC)c(NC(=O)c2cccc(Cn3cc(Br)c([N+](=O)[O-])n3)c2)c1	KB-3-1 cytotox inconclusive, KB-V1 MDR tox 4.61µM
CC(C)(C)C1CCc2c(sc(NC(=O)C3CCCO3)c2C(N)=O)C1 (configuration not stated)	MCF10A rerep 18µM, SW480 rereplic inconclusive
CCOc1ccc(CSC2=NCCN2)cc1[N+](=O)[O-]	KB-3-1 cytotox inconclusive, MCF10A rerep inconclusive, KCNH2 3.1 block -91, SW480 rereplic inconclusive, KB-V1 MDR tox inconclusive
C/C(=N\NC(=O)c1c(Cl)c(C)nn1C)c1ccc(NC(=O)C2CCC2)cc1	KB-3-1 cytotox 1µM, MCF10A rerep inconclusive, SW480 rereplic 1.8µM, KB-V1 MDR tox 3.3µM
Cc1cc(NC(=O)NC(=O)c2ccccc2NC(=O)CN(C)C)ccc1Oc1ncc(Br)cn1	KB-3-1 cytotox 2.9µM, MCF10A rerep 15µM, SW480 rereplic 6.5µM, KB-V1 MDR tox 2.1µM
COc1ccccc1NS(=O)(=O)c1cc(NC(=O)Nc2ccccc2)ccc1N1CCCCC1	KB-V1 MDR tox inconclusive
O=C(CNC1=NCCS1)c1c[nH]c2ccccc12	KB-3-1 cytotox inconclusive (no result: hERG WT inh, MCF10A rerep, KCNH2 3.1 block, SW480 rereplic)
CCC1(C)NC(=O)N(CC(=O)NCC(=O)Nc2c(C)cc(C)cc2C)C1=O (configuration not stated)	none
COc1ccc(CNC(=O)c2ccc(-c3ccccc3)cc2)cc1	none
Cc1cc(C(=O)CCl)c(C)n1-c1cccc([N+](=O)[O-])c1	KB-3-1 cytotox 16µM, MCF10A rerep inconclusive, SW480 rereplic inconclusive, KB-V1 MDR tox 23µM
CCN1C(=O)CCN(C2CCCC2)c2nc(Nc3ccc(C(=O)NC4CCN(C)CC4)cc3OC)ncc21	KB-3-1 cytotox 9.2µM, MCF10A rerep 10µM
COc1ccc(C(=O)NC(c2ccco2)c2cc(Cl)c3cccnc3c2O)cc1 (configuration not stated)	KB-V1 MDR tox inconclusive (no result: hERG WT inh, MCF10A rerep, KCNH2 3.1 block, SW480 rereplic)
CCc1cc2c(=O)nc3n(c2s1)Cc1ccccc1/C3=C(/O)c1ccccc1Cl	MCF10A rerep 6.5µM
Cc1cc(C)cc(N2C(N)=NC(N)=NC2c2ccccc2F)c1 (configuration not stated)	KB-3-1 cytotox inconclusive, SW480 rereplic inconclusive, KB-V1 MDR tox 16µM
COc1ccc(CC(=O)c2ccc(OC)c(OC)c2C)cc1OC	KB-3-1 cytotox 6.51µM, SW480 rereplic inconclusive, KB-V1 MDR tox 2.31µM
Cc1ccc(S(=O)(=O)CC(=O)Nc2nc(-c3ccccc3)cs2)cc1	KB-V1 MDR tox 18µM
Cc1cccc2c(C(=O)N3CCCCC3)cc(-c3ccccc3)nc12	MCF10A rerep inconclusive, SW480 rereplic inconclusive, KB-V1 MDR tox inconclusive
CC1(C)CC(=O)C(N=Nc2ccc3ncsc3c2)=C(O)C1	none
Cc1cc(C(=O)OCC(=O)N(C)c2c(N)n(Cc3ccccc3)c(=O)[nH]c2=O)c(C)n1-c1ccccc1	none
CCCn1nc(NC(=O)CC(C)C)c2cc3cccc(C)c3nc21	MCF10A rerep 10.3µM, SW480 rereplic 10.3µM
COc1cccc(CN(CC(=O)NCC2CCCO2)C(=O)CNS(=O)(=O)c2ccccc2)c1 (configuration not stated)	none
COc1ccc(C)cc1NC(=O)Nc1ccccc1	hERG WT inh -136.9, KCNH2 3.1 block -134.5, KB-V1 MDR tox inconclusive
CCN(CC)C(=O)N1CCn2c(nc3ccccc32)C1	none
Cc1cccc(NC(=O)CNC(=O)Cn2cc(C(F)(F)F)cc(Cl)c2=O)c1C	KB-V1 MDR tox inconclusive
COc1ccc(C(=O)NCCNc2nc3ccc(C)cc3cc2C#N)cc1	MCF10A rerep 21µM, SW480 rereplic inconclusive
O=C1CC(c2ccccc2)=NN1c1nc(-c2ccccc2)cs1	MCF10A rerep 16µM
Cc1c(C(C)C)c(=O)n(-c2ccccc2)n1C	none (no result: KB-3-1 cytotox, hERG WT inh, KCNH2 3.1 block, KB-V1 MDR tox)
COCCNc1nc(Nc2ccc(C)cc2C)c2sccc2n1	KB-3-1 cytotox 5.2µM, KB-V1 MDR tox 5.2µM (no result: hERG WT inh, MCF10A rerep, KCNH2 3.1 block, SW480 rereplic)
CN1CCN(C2=C(NS(=O)(=O)c3cccs3)C(=O)c3ccccc3C2=O)CC1	KB-3-1 cytotox inconclusive, SW480 rereplic inconclusive, KB-V1 MDR tox inconclusive
CC1CCc2c(C(=O)NCCN3CCOCC3)csc2C1 (configuration not stated)	none
Clc1ccc2c(ccc[n+]2CCC2CCCCC2)c1	none (no result: hERG WT inh, MCF10A rerep, KCNH2 3.1 block, SW480 rereplic)
C=C(CC)C(=O)c1ccc(OCC(=O)O)c(Cl)c1Cl	MCF10A rerep 19µM!, SW480 rereplic inconclusive
O=C(Nc1ccccc1Cl)N1CCN(C/C=C/c2ccccc2)CC1	KB-V1 MDR tox inconclusive
COc1ccc(Cc2noc(-c3ccc(OC)c(OC)c3)n2)cc1OC	MCF10A rerep inconclusive, SW480 rereplic inconclusive, KB-V1 MDR tox 12µM
Oc1ccccc1C1=Nc2ccccc2N=C(c2cccs2)C1	MCF10A rerep inconclusive, KB-V1 MDR tox 23µM
CCCN1Cc2cccc(C(=O)Nc3cc(Cl)ccc3C)c2C1=O	none (no result: hERG WT inh, MCF10A rerep, KCNH2 3.1 block, SW480 rereplic)
Cc1nc2ccc(S(=O)(=O)Nc3ccccc3C)cc2s1	KB-3-1 cytotox inconclusive, MCF10A rerep inconclusive, SW480 rereplic inconclusive, KB-V1 MDR tox 18µM
O=[N+]([O-])c1ccc(CSC2=NCCN2)cc1	MCF10A rerep inconclusive
